This note sets out measurements from PubChem BioAssay AID602393 (Broad Institute, 2012).

Screen size: about 350,000 compounds; about 7,000 (2%) were called active. The sample as a whole holds a higher share of actives than the screen did. A number with no mark means an inactive call. Rule as the data show it: active = activation above about 40%; inconclusive = no clear call, values can overlap the other calls; inactive = below that.

The test in a line: Bmi1 luciferase reporter increase in mESCs, primary screen, esBAF inhibitor project, mouse ES cells, Bmi1 luciferase knock-in, single point (AID 602393).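 Also: 0% = median of the plate's neutral control wells and 100% = double that signal; a rise in the Bmi1 reporter signal indicates esBAF inhibition.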 The conditions noted are these: 24 h, at 12.5 µM, stronger effect = higher value, 100% = twice the neutral-well signal. For orientation: Reporter assays use an easily measured gene product as a stand-in for the process of interest.
On to `O=C(Nc1cccc2ccccc12)NC1CC1`, for which the reporter increase was -6.94%.

Turning to `Cc1ccc(OCC(=O)NCCCNC(=O)c2cccnc2)cc1C`, the reporter increase is -1.38%.

With `Cc1ccc(S/C(=N\S(=O)(=O)c2ccc(Cl)cc2)c2ccccc2)cc1`, the reporter increase was -7.08%.

In the case of `COc1cccc(-c2cnc3c(c2)C(=O)N([C@@H](C)CO)C[C@@H](C)[C@H](CN(C)C(=O)CN(C)C)O3)c1`, the reporter increase is 4.59%.

Turning to `COc1ccc(-n2nc(C(=O)NCC(=O)N3CCCCCC3)c3ccccc3c2=O)cc1Cl`, the reporter increase is 47.6% (active).

With `C[C@@H]1CN([C@H](C)CO)C(=O)c2cc(C#CC3CC3)cnc2O[C@H]1CN(C)C(=O)CC1CC1`, the reporter increase is 3.96%.

`COC(=O)c1c(-c2ccc(C)cc2)csc1N`: the reporter increase is 0.96%.

On to `CCCNC(=O)[C@@H]1[C@@H](CO)[C@@H]2Cn3c(ccc(C4=CCCCC4)c3=O)[C@H]1N2CCC`, for which the reporter increase is 2.73%.

For the compound `O=C(CN1CCN(c2ccc(F)cc2)CC1)Nc1cccc(C(F)(F)F)c1`, the reporter increase is -10.4%.

In the case of `CCC(=O)N(C)C[C@@H]1Oc2cc(-c3ccc(C#N)cc3)ccc2S(=O)(=O)N([C@@H](C)CO)C[C@@H]1C`, the reporter increase is 2.37%.

For the compound `Cc1nn2c(=O)cc(COC(=O)c3ccc(NC(=O)C(C)(C)C)cc3)nc2s1`, the reporter increase was 2.43%.

In the case of `CO[C@@H]1CN(C)C(=O)c2cc(NC(=O)C3CC3)ccc2OC[C@H](C)N(Cc2ccc(F)cc2)C[C@@H]1C`, the reporter increase is -2.84%.

Consider `COc1ccc(S(=O)(=O)N(C)C)cc1NC(=O)CSc1ncccn1`, for which the reporter increase was -0.957%.

Regarding `CO[C@H]1CC[C@@H]2CCOc3c(C#N)cccc3C(=O)N(C)C[C@H](C)C(=O)N(C)C[C@H]1O2`, the reporter increase was 4.38%.

Turning to `CN(C)C(=O)C[C@H]1CC[C@@H](NC(=O)Nc2cccc(F)c2)[C@H](CO)O1`, the reporter increase is -0.909%.

As to `CCC(=O)N(C)C[C@@H]1Oc2ncc(/C=C/c3ccccc3)cc2C(=O)N([C@@H](C)CO)C[C@H]1C`, the reporter increase is -3.12%.

For the compound `COc1ccccc1-c1cc2nc(NCc3cccc(Cl)c3)ccn2n1`, the reporter increase is -5.22%.

Turning to `COc1ccc(S(=O)(=O)N2CC[C@@H]3[C@@H](CO)Nc4ccc(C#Cc5cccnc5)cc4[C@@H]32)cc1`, the reporter increase was 7.74%.

For `CC(C)NC(=O)N[C@H]1C=C[C@H](CC(=O)NCCN2CCCC2)O[C@@H]1CO`, the reporter increase is -2.39%.

Regarding `CSc1ncc(C(=O)NCCCc2ccccc2)c(C)n1`, the reporter increase was 5.19%.

Take `COc1cccc(-c2cn(CC[C@@H]3CC[C@@H](NC(C)=O)[C@@H](CO)O3)nn2)c1`: the reporter increase is -4.15%.

Take `COc1ccc(C2CC(c3cccc(OC)c3)=NN2c2ccc(S(N)(=O)=O)cc2)cc1` (stereo not drawn): the reporter increase was 4.76%.

On to `COc1ccc(S(=O)(=O)N(C)C[C@H]2OCCCC[C@@H](C)Oc3ccc(NS(=O)(=O)c4ccc(C)cc4)cc3C(=O)N([C@@H](C)CO)C[C@@H]2C)cc1`, for which the reporter increase was 7.8%.

For the compound `O=C(NCCc1ccc(F)cc1)c1ccc2nccnc2c1`, the reporter increase is -17.6%.

Turning to `COCC#Cc1cnc2c(c1)C(=O)N([C@@H](C)CO)C[C@@H](C)[C@H](CN(C)C(=O)Nc1ccccc1OC)O2`, the reporter increase was -2.03%.

As to `COc1ccc(OCc2ccc(-c3nc4ccccc4c(=O)n3N)o2)cc1`, the reporter increase is 54.8% (active).

Regarding `C[C@H](CO)N1C[C@H](C)[C@@H](CN(C)S(=O)(=O)c2ccc(F)cc2)Oc2ccc(NC(=O)CCCCCC(=O)Nc3ccccc3N)cc2CC1=O`, the reporter increase was 1.27%.

As for `O=C(NCc1ccccn1)c1cc(-c2ccccc2Cl)on1`, the reporter increase was 54.4% (active).

For the compound `CC(C)(C)NC(=O)NC(=O)COC(=O)CCC1CCCCC1`, the reporter increase is -5.79%.

For `Cc1nn(C(C)C(=O)NCCC2=CCCCC2)c(=O)c2nn(-c3ccccc3)c(C)c12` (stereo not drawn), the reporter increase was 21%.

For the compound `COc1ccccc1-c1nnc(SCC(=O)Nc2ccccc2)o1`, the reporter increase is 50.9% (active).

On to `Cc1ccnc(NC(=O)c2ccc(Cl)c([N+](=O)[O-])c2)c1`, for which the reporter increase is 30.4%.

As to `COc1ccc(CNC(=O)c2cc(=O)c3c(C)cc(C)cc3o2)cc1`, the reporter increase is 1.4%.

As to `CCC(=O)Nc1ccc(C(=O)Nc2cc(C)on2)cc1`, the reporter increase was 15.4%.

For `COc1cccc(NC(=O)Nc2ccc3c(c2)C(=O)N(C)[C@@H]2CC[C@@H](CC(=O)NCCc4ccccc4)O[C@H]2CO3)c1`, the reporter increase is 4.83%.

As to `COc1ccc(N2C(=O)CN=C2Nc2cccc(C)c2C)cc1OC`, the reporter increase is -1.36%.

In the case of `CN(C)CC(=O)N[C@@H]1CC[C@H](CC(=O)NCc2ccc(Cl)cc2)O[C@H]1CO`, the reporter increase was 2.07%.

As for `CN1CCN(C(=O)C[C@H]2C[C@H]3c4cc(NC(=O)C5CCC5)ccc4O[C@H]3[C@H](CO)O2)CC1`, the reporter increase was 1.39%.

Regarding `Cc1ccc(C)c(NC2=NCC(=O)N2c2ccc3c(c2)OCCO3)c1`, the reporter increase was 47.5% (active).

On to `C[C@H](CO)N1C[C@H](C)[C@@H](CN(C)S(=O)(=O)c2ccc(Cl)cc2)Oc2ccc(NS(=O)(=O)c3cccs3)cc2CC1=O`, for which the reporter increase was 6.86%.

Turning to `COc1ccc(C(=O)NC2CC(C)(C)NC(C)(C)C2)cc1OC`, the reporter increase is 0.227%.

For `c1ccc(-c2cc(-c3ccccc3)[nH]n2)cc1`, the reporter increase was 42.5% (active).

On to `O=C(NCC[C@@H]1CC[C@H](NS(=O)(=O)c2cccc(F)c2)[C@H](CO)O1)c1cnccn1`, for which the reporter increase is -3.13%.

Consider `COc1ccc(NC(=O)Nc2ccc3c(c2)C(=O)N([C@H](C)CO)C[C@H](C)[C@@H](CN(C)C(=O)Nc2ccc(OC)cc2)OCCCC[C@H](C)O3)cc1`, for which the reporter increase was 3.33%.

Consider `CC=Cc1ccc2n(c1=O)C[C@H]1[C@H](CO)[C@@H](C(=O)NC3CCCC3)N(Cc3ccncc3)[C@@H]21` (mixture of isomers), for which the reporter increase was -6.02%.

As to `O=C(CSCc1ccc(Cl)cc1)N1CCN(Cc2ccc3c(c2)OCO3)CC1`, the reporter increase is -7.9%.

On to `CCOc1ccc2c(c1)C(c1ccc(C)cc1)=NNC(c1ccc(C)cc1)=N2`, for which the reporter increase is 67.3% (active).

As to `O=C(c1ccco1)N1CCN(C(=O)c2ccc(COc3ccc(F)cc3)o2)CC1`, the reporter increase was -8.59%.

With `CCOc1ncccc1C(=O)OCC(=O)c1c[nH]c2ccccc12`, the reporter increase was 5.19%.

As to `Cc1cc(-c2cccs2)nc(-n2cccc2)n1`, the reporter increase is 17.4%.

On to `O=C(C[C@H]1C=C[C@H](NC(=O)c2cnccn2)[C@@H](CO)O1)NCc1ccccc1F`, for which the reporter increase is -2.01%.

Turning to `CCOC(=O)c1ccc(NC(=O)CNC(=O)c2ccco2)cc1`, the reporter increase is -2.33%.

On to `CCc1c(C)c2ccc(OC3CCCCC3=O)cc2oc1=O` (stereo not drawn), for which the reporter increase was 65.6% (active).

Consider `COc1cccc(NC(=O)CC2C(=O)NCCN2C(=S)Nc2ccc(F)cc2)c1` (stereo not drawn), for which the reporter increase is 3.78%.

As to `CS(=O)(=O)Nc1ccc(C2=NN(S(C)(=O)=O)C(c3cccs3)C2)cc1` (stereo not drawn), the reporter increase was 58.2% (active).

Turning to `CCNC(=O)C[C@@H]1CC[C@H](NC(=O)NC2CCCCC2)[C@H](CO)O1`, the reporter increase was -1.71%.

In the case of `CC(C)c1ccc(S(=O)(=O)NC2CCCC2)cc1`, the reporter increase was 1.91%.

In the case of `COc1ccccc1N1CCN(C(=O)CSc2nnc(-c3ccoc3C)o2)CC1`, the reporter increase was -3.09%.

For `COc1ccccc1C(=O)NCCC(=O)NC1=NCCS1`, the reporter increase is 4.18%.

Consider `COC(=O)C[C@H]1CC[C@@H](NC(=O)c2ccccc2)[C@@H](CO)O1`, for which the reporter increase is -2.05%.

For `N#C[C@H]1[C@@H](c2ccc(C3=CCCCC3)cc2)[C@@H](CO)N1C(=O)Cc1ccncc1`, the reporter increase was 2.63%.

As to `O=C(Cc1cccs1)Nc1ccc([N+](=O)[O-])cc1`, the reporter increase is 1.47%.

On to `O=C(CN1CCCCCC1)Nc1ccc(Br)cc1Br`, for which the reporter increase was 56.9% (active).

`O=C(Nc1ccc2c(c1)OCCO2)C(C1CC1)N1CCC(Cc2ccccc2)CC1` (stereo not drawn): the reporter increase was -12.5%.

For the compound `C[C@H](CO)N1C[C@H](C)[C@@H](CN(C)Cc2ccncc2)OCCCC[C@H](C)Oc2ccc(NS(=O)(=O)c3ccc(Cl)cc3)cc2C1=O`, the reporter increase was 0.433%.

On to `COc1cc(C=O)c(Br)cc1OCC(=O)NCc1ccccc1`, for which the reporter increase was 0.717%.

Turning to `C[n+]1cc(-c2ccccc2)oc1-c1ccccc1`, the reporter increase was 51.8% (active).

On to `COCCNC(=O)c1ccc2nc(Cc3ccc(OC)c(OC)c3)oc2c1`, for which the reporter increase was 48.6% (active).

On to `COc1ccc(Nc2cc(=O)oc3ccccc23)cc1`, for which the reporter increase was 3.87%.

Regarding `Cc1ccc(C(=O)Nc2ccc3c(c2)OCCO3)cc1S(=O)(=O)N1CCOCC1`, the reporter increase was 70.5% (active).

For `CCC1([N+](=O)[O-])COC(c2ccc(C)cc2)OC1` (stereo not drawn), the reporter increase was -1.7%.

On to `CCCCN(CC)CCCNC(=O)c1ccc(CSc2nc3ccncc3[nH]2)cc1`, for which the reporter increase is 0.105%.

Take `CC1CCN(C(=O)COC(=O)c2cc(=O)[nH]c3ccccc23)CC1`: the reporter increase was 60.1% (active).

Take `Nc1scc(-c2ccncc2)c1Cl`: the reporter increase is 47.9% (active).

Consider `Cn1cnc(S(=O)(=O)N2C[C@@H](O)COC[C@H]3O[C@H](CC(=O)N4CCN(c5ccccc5)CC4)CC[C@@H]32)c1`, for which the reporter increase was 0.849%.

Regarding `O=C(C[C@@H]1CC[C@@H](NC(=O)C2CC2)[C@H](CO)O1)NCc1ccncc1`, the reporter increase is -3.27%.

As for `CN1CCN(C(=O)C[C@@H]2C[C@H]3c4cc(NC(=O)NC5CCCC5)ccc4O[C@H]3[C@H](CO)O2)CC1`, the reporter increase is 0.154%.

Turning to `C[C@@H]1CCCCO[C@H](CN(C)S(C)(=O)=O)[C@@H](C)CN([C@@H](C)CO)C(=O)c2cc(NC(=O)CCC(F)(F)F)ccc2O1`, the reporter increase was -0.325%.
